# An excerpt weighted towards active compounds, which were near 1.4% of everything screened.
# GRK2 aptamer HTS: blocks RNA aptamer binding to human GRK2. P25098. bead flow cytometry, FAM-aptamer displacement from GRK2. inhibition of aptamer binding, % at 10 µM. 0.59% of 330,000 active;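 active = inhibition of aptamer binding above 40%, roughly 3 SD of noise, on plates passing a quality check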;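 also: median bead fluorescence of bound FAM aptamer so fluorescent compounds give negative values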
# Target sequence (P25098 whole entry, looked up): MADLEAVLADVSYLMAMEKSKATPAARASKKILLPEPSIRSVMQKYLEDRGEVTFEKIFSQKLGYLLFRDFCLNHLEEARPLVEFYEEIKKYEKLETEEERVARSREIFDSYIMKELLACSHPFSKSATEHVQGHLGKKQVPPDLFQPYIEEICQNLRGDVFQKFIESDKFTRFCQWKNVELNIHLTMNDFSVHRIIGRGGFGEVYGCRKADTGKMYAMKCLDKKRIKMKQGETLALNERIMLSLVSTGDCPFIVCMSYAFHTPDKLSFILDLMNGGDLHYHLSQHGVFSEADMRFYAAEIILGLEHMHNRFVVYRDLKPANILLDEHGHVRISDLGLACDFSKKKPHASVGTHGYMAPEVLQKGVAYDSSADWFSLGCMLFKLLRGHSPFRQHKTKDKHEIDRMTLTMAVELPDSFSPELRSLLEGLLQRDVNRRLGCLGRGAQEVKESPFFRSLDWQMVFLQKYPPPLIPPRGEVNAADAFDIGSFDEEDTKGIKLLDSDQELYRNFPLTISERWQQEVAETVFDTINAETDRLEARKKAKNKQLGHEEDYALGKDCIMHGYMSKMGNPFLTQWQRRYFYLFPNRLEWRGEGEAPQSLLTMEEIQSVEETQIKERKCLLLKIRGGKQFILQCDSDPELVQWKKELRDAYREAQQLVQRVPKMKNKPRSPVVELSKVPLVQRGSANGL
# APOBEC3A inh: blocks human APOBEC3A ssDNA deamination; AID 493011; recombinant A3A, FAM/TAMRA ssDNA deamination fluorescence; inhibition, % at 20 µM; 0.41% of 330,000 active; P31941;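 active = at least 40% inhibition at 20 µM here, with at most 30% in a related deaminase screen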;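 also: plate controls were A3A with DMSO for no effect and wells lacking A3A enzyme for full effect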
# VLA-4 inh: inhibition in a human VLA-4 binding assay; P13612; VLA-4 expressing cells, ligand binding flow cytometry; inhibition, % (about 7 µM as worked out from the volumes in the protocol); 0.2% of 330,000 active; AID 2557; in the data active = inhibition above about 50%
# A3G deaminase: blocks human APOBEC3G single-stranded DNA deamination; Q9HC16; recombinant A3G, ssDNA deamination FAM/TAMRA fluorescence; inhibition, % at 20 µM; 0.28% of 330,000 active;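 active = inhibition of at least 40% at 20 µM, with no more than 30% in the related APOBEC3A deaminase screen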;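 also: plate controls were DMSO wells with A3G for no effect and wells lacking A3G enzyme for full effect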
# GRK2 CP1: confirmation of human GRK2 inhibitors displacing RNA aptamer; shares compounds with GRK2 aptamer HTS; bead-bound GRK2, FAM-aptamer displacement, flow cytometry; aptamer displacement, % at 10 µM; 4% of 2,000 active;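 active = aptamer displacement above 40%, near three times the noise of non-fluorescent compounds, on plates passing quality checks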;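 also: negative values mostly reflect intrinsic compound fluorescence rather than true enhancement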
# Aptamer quench 1: quenches fluorescent RNA aptamer, GRK2 hit artifact; shares compounds with GRK2 aptamer HTS; Fluorescent RNA aptamer beads, quenching, flow cytometry; active compounds read high; fluorescence change (kMESF span), kMESF (test concentration not listed); 110 tested, under 10 active; AID 504521;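 active = compounds whose bead fluorescence drops by more than 37 kMESF across the dose range, marking them as dye quenchers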
# FAM quench CP1: aptamer fluorescence quenching in GRK2 counter-screen. shares compounds with GRK2 aptamer HTS. Carboxyfluorescein RNA aptamer on beads, flow cytometry quenching; active compounds read low. fluorescence response (% of DMSO), % at 10 µM. 2,000 tested, under 10 active;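 active = compounds that quench the bead-bound fluorescent RNA probe, cutting fluorescence to under half of the solvent control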;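 also: counterscreen run without GRK2 so only probe quenching by compound is measured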
# GRK2 CP2: human GRK2 inhibition confirmation, cherry pick 2. shares compounds with GRK2 aptamer HTS. inhibition of aptamer binding, % at 10 µM. 360 tested, under 10 active. bead-bound GRK2, FAM-aptamer displacement, flow cytometry;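 active = inhibition of aptamer binding above 40%, about triple the noise seen with nonglowing compounds, on plates passing quality control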;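 also: negative values mostly come from compounds that fluoresce themselves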
# FAM quench SP: aptamer fluorescence quenching in GRK2 counter-screen | shares compounds with GRK2 aptamer HTS | carboxyfluorescein RNA aptamer beads, flow cytometry quenching; active compounds read low | fluorescence response vs DMSO, % at 10 µM | 360 tested, under 10 active;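 active = response vs DMSO under 50%, meaning signal dropped by over half, treated as fluorescence quencher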;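 also: labelled aptamer on streptavidin beads without GRK2 as a quench counter-screen; 100% = bead fluorescence of DMSO wells and lower means quenching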
# FAM quench DR: quenches fluorescent RNA aptamer, GRK2 hit artifact; AID 588496; fluorescence ratio to DMSO, % at 11.1 µM; 35 tested, under 10 active; shares compounds with GRK2 aptamer HTS; Bead-bound FAM RNA aptamer fluorescence quenching, flow cytometry; active compounds read low;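 active = compounds that dim the fluorescent label, raw bead signal shifting by over 33 units between lowest and highest dose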
# * marks the source's active call; other numbers are inactive results; . = no result shown.
SMILES,GRK2 aptamer HTS,APOBEC3A inh,VLA-4 inh,A3G deaminase,GRK2 CP1,FAM quench CP1,others
COc1ccc([N+](=O)[O-])cc1NC(=O)COC(=O)C=C(C)C,2,4,17,2,.,.,
CCCCOCCCN1CC(=O)N2C(C)c3[nH]c4ccccc4c3C[C@H]2C1=O (stereo partly drawn),0,-3,1,-5,.,.,
COc1ccc(NC(=O)c2ccccc2[N+](=O)[O-])cc1,51*,0,14,-6,.,.,GRK2 CP2=10;FAM quench SP=98
O=C(NC1CC1)c1cc(=S)[nH]c2ccccc12,29,-5,21,18,1,99,
Cc1cc(N2CCOCC2)ccc1/C=C1\NC(=O)N(CC(=O)Nc2ccccc2C)C1=O,0,-1,-2,-3,2,100,
COc1ccc(F)cc1C1=CC(=O)C[C@H](c2ccc3c(c2)OCO3)C1,41*,1,1,-6,19,98,
COc1ccc(N2CCN(C(CNS(=O)(=O)c3ccccc3)c3ccccc3)CC2)cc1 (stereo not drawn),47*,-6,2,-2,2,86,Aptamer quench 1=19
COc1ccc(-n2c(C)cc(C(=O)CSc3nnc(-c4ccoc4C)n3C)c2C)cc1,91*,-1,6,-4,2,100,
CN(C)c1ccc2nc3ccc(=[N+](C)C)cc-3sc2c1,57*,26,-14,26,32,59,
Cc1ccc(NC(=O)c2cccc(S(=O)(=O)N3CCN(c4ccccc4)CC3)c2)nc1,100*,-1,-3,-9,-2,100,
Cc1nc2cc(C(=O)N3CCc4ccccc43)ccc2n1-c1ccc(F)c(F)c1,93*,2,30,-1,.,.,GRK2 CP2=-12;FAM quench SP=100
COc1ccccc1/C=C/C=N/NC(=O)c1ccccn1,0,0,12,-4,.,.,
CC(NC(=O)c1ccc(C(C)(C)C)cc1)C(c1cccs1)N1CCOCC1 (stereo not drawn),53*,8,5,-2,.,.,GRK2 CP2=5;FAM quench SP=102
O=C(O)C1CC(=O)N(c2ccc3c(c2)OCCO3)C1 (stereo not drawn),61*,12,-14,4,40*,97,Aptamer quench 1=-12;FAM quench DR=101
C/C(=N\Nc1ccc2nncn2n1)c1cccs1,1,-4,5,-5,.,.,
Cc1ccc(C(=O)Nc2cccc(C(=O)NCc3ccco3)c2)cc1,0,-1,21,-6,34,103,Aptamer quench 1=6.2
CCOC(=O)/C=C/C(=O)OCC(=O)NCc1ccccc1,3,1,4,-6,.,.,
Cn1c(=O)oc2cc(S(=O)(=O)NCc3ccccn3)ccc21,52*,-7,-24,14,3,100,
CCOC(=O)C1(CCOc2ccccc2)CCN(Cc2ccc(OCCO)cc2)CC1,.,-8,-2,-5,.,.,
CCCCNC(=O)c1onc(CSc2ccc(Cl)cc2)c1C(=O)O,0,2,16,13,.,.,
CSCCC(NC(=O)c1cccc(C)c1)C(=O)NNC(=O)c1cccs1 (stereo not drawn),0,-3,3,-4,.,.,
CCOC(=O)c1sc(NCc2ccco2)c(-c2nc3ccccc3s2)c1N,68*,-3,-14,-3,70*,102,Aptamer quench 1=-3.2
CC1CC(C)CN(S(=O)(=O)c2ccc(C(=O)N3CCN(c4ccccc4)CC3)cc2)C1 (stereo not drawn),2,-2,0,-4,4,95,
N=c1c(C(=O)NCc2ccc3c(c2)OCO3)cc2c(=O)n3ccccc3nc2n1CC1CCCO1 (stereo not drawn),0,2,-3,-4,.,.,
CCCN1CCN(CCCNC(=O)C(CC)n2nc(C)c3sc4ccccc4c3c2=O)CC1 (stereo not drawn),62*,-7,4,-8,-2,96,
SMILES,GRK2 aptamer HTS,APOBEC3A inh,VLA-4 inh,A3G deaminase,GRK2 CP1,FAM quench CP1,others
Cc1ccc(-c2c[n+](CC(=O)OCc3ccccc3)c3n2CCC3)cc1,2,-4,23,-5,.,.,
CCN1CCCC1CNC(=O)C(=O)NCc1ccccc1 (stereo not drawn),0,2,11,-1,.,.,
COc1cccc2c1C(=O)c1c(O)c3c(c(O)c1C2=O)C[C@@](O)(C(=O)CO)C[C@@H]3O[C@H]1C[C@H](N)[C@@H](O)[C@H](C)O1,14,69,-344,45,.,.,
COc1ccccc1C(=O)Nc1c2c(nn1-c1ccc(Cl)cc1)CS(=O)(=O)C2,44*,2,-26,2,.,.,GRK2 CP2=-18;FAM quench SP=101
CN(CCOc1ccccc1)C(=O)C1CCC(=O)N(CCc2ccc(Cl)cc2)C1 (stereo not drawn),0,2,2,3,0,96,
CCCNC(=O)C(Cc1ccccc1F)NC(=O)c1ccccn1 (stereo not drawn),86*,-3,0,-11,1,96,GRK2 CP2=3;FAM quench SP=100
CCc1sc(C(=O)NCc2ccccc2)cc1C,1,-6,-1,-3,.,.,
Cc1cccc2c(C(=O)Nn3cnnc3)cc(-c3ccccc3Cl)nc12,0,6,9,-12,.,.,
O=C(CSc1nc2[nH]ncc2c(=O)[nH]1)Nc1ccc(OC(F)(F)F)cc1,65*,-2,-1,-9,-2,102,
CCCC(=O)Nc1nc2ccc(C(=O)OCC)cc2s1,0,-5,10,-9,.,.,
CC1CCc2c(C(=O)NCc3cccnc3)csc2C1 (stereo not drawn),1,-2,-1,-7,.,.,
COCCCNC(=O)NC(=O)c1ccccc1,76*,-1,17,-3,.,.,GRK2 CP2=19;FAM quench SP=101
CC1CCN(C(=O)C(Cc2ccccc2)n2cccc2)CC1 (stereo not drawn),56*,-2,-15,-1,3,100,
O=C(CN1CCc2ccccc21)NC(=O)NCc1ccccc1,42*,21,3,6,70*,101,Aptamer quench 1=11;FAM quench DR=101
O=C1OCc2ccc(NS(=O)(=O)c3ccc(C(F)(F)F)cc3)cc21,2,-3,-2,-12,.,.,
O=C(Cn1ncc(Cl)c(Cl)c1=O)Nc1ccc2c(c1)OCO2,3,8,0,10,.,.,
O=C(O)/C=C\C(=O)Nc1ccc(N2CCN(c3ccc(F)cc3)CC2)cc1,5,3,2,-5,.,.,
